# Assay outcomes (PubChem BioAssay)
# Rows were chosen to be rich in hits. Some 14% of all compounds tested hit in one or more screens of this group.
# Pf growth 96h: P. falciparum growth inhibition at 96 hours; P. falciparum luciferase reporter growth, 96 h; Potency, µM (doses to about 28.7 µM), usual class: inhibitors; hit rate 6.9% among 320,000
#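 P. falciparum expressing integrated firefly luciferase grown in erythrocytes (2% hematocrit, 0.05% parasitemia final) with compounds for 96 hours at 37 C, 5% CO2. Growth inhibition read as loss of luminescence after adding luciferase detection reagent.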
# Pf growth 48h: P. falciparum growth inhibition at 48 hours (one generation) | P. falciparum luciferase growth in erythrocytes, 48 h | Potency, µM (titrated, usually from 28.7 µM), usual class: inhibitors | hit rate 5.9% among 310,000 | AID 504832
#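 A one-generation exposure of luciferase-tagged malaria parasites in RPMI 1640/Albumax erythrocyte culture, 37 C and 5% CO2. Inhibition is inferred from decreased luminescence after adding detection reagent.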
# Sm TGR inh: inhibitors of Schistosoma mansoni thioredoxin glutathione reductase; Q962Y6; hit rate 3% among 360,000; Potency, µM (doses to about 114 µM), usual class: inhibitors; purified TGR, DTNB reduction, TNB absorbance 405 nm; AID 485364; further: nearly all actives have a fitted effect of over 60% in size
#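 Kinetic colorimetric format: TGR-catalysed, NADPH-driven DTNB reduction monitored via TNB absorbance. Enzyme dispensed at 20 nM; compound exposure 15 min at room temperature before reaction start.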
# HCMV antiviral: inhibitors of human cytomegalovirus. HFF cells, HCMV-luciferase reporter, 72 h; hits give low values. activity change, negative = inhibition, % at 57.5 µM. hit rate 4.5% among 410,000. AID 1259415; in the data active means activity change below about -60%; inconclusive means no clear call, values can overlap the other calls; inactive means above about -39%
#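 Two compound doses tested in HFFs infected with HCMV-luciferase, MOI 1 PFU/cell, 72 h at 37C. Lysate luminescence read with OneGlo; data normalized against buffer-only and 10uM Salinomycin inhibitor controls.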
# Giardia FBPA inh-1: blocks Giardia fructose-bisphosphate aldolase activity; A8B2U2; purified Giardia FBPA; Potency, µM (series often up to 59.6 µM), usual class: inhibitors; hit rate 0.71% among 290,000; further: nearly all actives have a fitted effect of over 55% in size
# Target sequence (A8B2U2 whole entry, looked up): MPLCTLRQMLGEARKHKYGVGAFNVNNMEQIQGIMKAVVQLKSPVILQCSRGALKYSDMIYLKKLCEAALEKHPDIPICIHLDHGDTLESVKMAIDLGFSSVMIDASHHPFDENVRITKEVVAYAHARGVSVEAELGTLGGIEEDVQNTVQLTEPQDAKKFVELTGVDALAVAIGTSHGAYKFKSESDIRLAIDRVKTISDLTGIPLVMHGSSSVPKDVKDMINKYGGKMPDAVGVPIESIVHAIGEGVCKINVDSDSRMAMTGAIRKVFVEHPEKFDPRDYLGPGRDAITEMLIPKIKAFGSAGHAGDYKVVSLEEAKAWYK
#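 Giardia FBPA (40 nM reagent) was preincubated 10 min at RT with compound (up to 57.5 uM final), then substrate plus GAPDH/TPI/NAD/arsenate coupling system with diaphorase/resazurin was added; resorufin fluorescence (525/598 nm) was read after 20 min.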
# Giardia growth: inhibitors of Giardia lamblia growth. hit rate 5% among 1,500. shares compounds with Giardia FBPA inh-1. Potency, µM (doses to about 57.5 µM), hits mostly inhibitors. Giardia lamblia trophozoite growth inhibition;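 further: trophozoites exposed to compound for 48 h at 37 °C; nearly all actives have a fitted effect of over 70% in size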
# Mammal cell tox: mammalian cytotoxicity of Giardia aldolase inhibitor hits; shares compounds with Giardia FBPA inh-1; mammalian cell viability counter-screen, qHTS; Potency, µM (doses to about 57.5 µM), actives largely listed as inhibitors; hit rate 4% among 1,500; AID 2786;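 further: Chinese hamster ovary cells used as mammalian cytotoxicity surrogate; viability measured as cellular ATP by luminescence; compound exposure lasted 48 h before reading; nearly all actives have a fitted effect of over 60% in size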
# Giardia FBPA inh-2: confirmation of Giardia fructose-bisphosphate aldolase inhibitors | shares compounds with Giardia FBPA inh-1 | Potency, µM (top dose mostly 57.5 µM), usual class: inhibitors | hit rate 5% among 1,500 | AID 2787 | purified Giardia aldolase enzyme activity, qHTS; further: nearly all actives have a fitted effect of over 45% in size
# Rabbit FBPA inh: selectivity test for Giardia aldolase inhibitors: rabbit aldolase. shares compounds with Giardia FBPA inh-1. Rabbit muscle FBPA enzyme inhibition, selectivity counter-screen. Potency, µM (titrated, usually from 57.5 µM), actives largely listed as inhibitors. hit rate 4% among 1,500. AID 2794; further: nearly all actives have a fitted effect of over 60% in size
# Target sequence (P00883 whole entry, looked up): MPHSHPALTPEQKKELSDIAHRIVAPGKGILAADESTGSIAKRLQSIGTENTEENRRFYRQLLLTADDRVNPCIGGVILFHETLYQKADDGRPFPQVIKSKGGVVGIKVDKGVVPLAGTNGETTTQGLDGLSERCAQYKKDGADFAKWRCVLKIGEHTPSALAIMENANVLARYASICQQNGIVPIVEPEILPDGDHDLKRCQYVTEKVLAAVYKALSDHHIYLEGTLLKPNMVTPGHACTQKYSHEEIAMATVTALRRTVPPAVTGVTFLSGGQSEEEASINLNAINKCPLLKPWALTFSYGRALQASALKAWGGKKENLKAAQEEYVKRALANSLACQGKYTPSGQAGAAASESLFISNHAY
# GAPDH coupling: counter-screen for Giardia aldolase inhibitors: GAPDH coupling enzyme; shares compounds with Giardia FBPA inh-1; GAPDH coupling enzyme counterscreen, biochemical, qHTS; Potency, µM (highest dose often 57.5 µM), actives largely listed as inhibitors; hit rate 6% among 1,500; AID 2795; further: nearly all actives have a fitted effect of over 55% in size
# Hits are given with their value; n = inactive; u = inconclusive; x = no result shown; ! = a repeat was not active; [ ] = another dose, or the depositor's remark. Unless noted, the call rests on the fitted dose curve; in most records, active means well fitted curve in the direction sought with a large enough effect; inconclusive means small, poorly fitted or top-dose-only effect, or another doubt; inactive means no such curve, though single readings can be large; an effect the other way counts as inactive or inconclusive.
SMILES,Pf growth 96h,Pf growth 48h,Sm TGR inh,HCMV antiviral,Giardia FBPA inh-1,Giardia growth,Mammal cell tox,Giardia FBPA inh-2,Rabbit FBPA inh,GAPDH coupling
S=C(Nc1cccc(Cl)c1)Nc1cccc2cnccc12,4.1µM,n,25µM,x,0.25µM,n,n,u,u,25µM
Cc1cccnc1NC(=S)NC(=O)c1cncc(Br)c1,n,n,n,n,10µM,n,n,n,n,n
O=C(c1ccccc1)N1CCN(Cc2ccccc2C(F)(F)F)CC1,n,n,n,n,20µM,n,n,n,n,n
CCCc1cc(=O)[nH]c(SC(C)C(=O)N2c3ccccc3CC2C)n1 (centres undefined),n,u,n,n,x,x,x,x,x,x
O=C(NCCO)c1cc2ccccc2cc1O,n,n,n,n,2µM,n,n,u,u,u
COc1ccc(-c2n[nH]c(=S)n2N)c(OC)c1,n,n,n,n,10µM,n,n,n,n,n
CC1CCN(S(=O)(=O)c2nnc(NC(=O)c3cccc([N+](=O)[O-])c3)s2)CC1,n,n,n,x,14µM,n[10.4 µM],n,16µM,25µM,16µM
COc1ccc(C(=O)N2CCN(c3ccccc3Cl)CC2)cc1S(=O)(=O)NC1CC1,u,u,u,n,x,x,x,x,x,x
Cc1ccc(C(=O)Nc2nnc(S(=O)(=O)N3CCOCC3)s2)cc1,u,n,n,n,18µM,u,n,u,u,25µM
COCCNC(=S)N/N=C1\CC(C)CC(C)(C)C1 (centres undefined),4.65µM,u,u,-76.0,17.7µM,n,n,n,n,n
CCc1nnc(NC(=O)CN2CCCC(C)C2)s1 (centres undefined),u,n,n,n,4µM,n[10.4 µM],n,n,n,n
Cc1ccc2[nH]c(=O)c(CN(CCCN(C)C)C(=O)Nc3ccc(Cl)cc3)cc2c1,x,n,n,n,n,x,x,x,x,x
C#CCNC(=O)C[C@@H]1C[C@@]2(C(=O)OCC)CCCC=C2N(CCCCCCCC)C1=O,x,x,x,n,x,x,x,x,x,x
CC(C)(C)c1ccc(C(=O)Nc2cccc3c(=O)[nH][nH]c(=O)c23)cc1,u,n,n,-69,20µM,u,u,n,n,n
c1ccc(Nc2ccc(-n3ccnc3)nn2)cc1,n,u,x,n,n,x,x,x,x,x
COC(=O)C(NC(=O)CC(C)C)(Nc1nc2c(s1)CCCC2)C(F)(F)F (centres undefined),x,x,n,n,x,x,x,x,x,x
CCNC(=S)N(Cc1ccc2c(c1)OCO2)C1CC(=O)N(c2ccc(OC)cc2)C1=O (centres undefined),u,u,n,n,n,x,x,x,x,x
Cc1ccc(Cl)cc1NC(=O)CSc1nc2ccccc2c2nc(-c3ccccc3)nn12,x,x,n,n,x,x,x,x,x,x
CCCC[C@@H]1Cc2[nH][nH]c(=O)c2[C@H](c2ccc3ccccc3c2)O1,x,x,x,n,x,x,x,x,x,x
CC1CCCCN1S(=O)(=O)c1ccc(C(=O)Nc2nnc(-c3ccccn3)o2)cc1 (centres undefined),n,n,n,n,18µM,n,n,n,n,n
O=C(N1CCOCC1)C12OC3CC(CC(C3)O1)O2,x,x,x,n,x,x,x,x,x,x
COc1ccc(-c2cc(C(=O)N3CCCCCC3)no2)cc1OC,n,n,n,n,n,x,x,x,x,x
COc1ccc(OC)c(S(=O)(=O)NC(=O)C2(C)CCN2C(=O)CC2CCCC2)c1 (centres undefined),x,x,x,n,x,x,x,x,x,x
Cc1nc2c(=O)n(C)c(=O)nc-2n(C)n1,n,0.33µM,u,-103,u,5µM,16µM,4µM,4µM,2.2µM
CC(=O)Cn1c(CN2CCCC2)nc2ccccc2c1=O,n,n,n,n,n,x,x,x,x,x
SMILES,Pf growth 96h,Pf growth 48h,Sm TGR inh,HCMV antiviral,Giardia FBPA inh-1,Giardia growth,Mammal cell tox,Giardia FBPA inh-2,Rabbit FBPA inh,GAPDH coupling
Clc1cc(Br)ccc1OCCN1CCOCC1,n,n,n,n,n,x,x,x,x,x
CC(=O)Nc1ccc(C(=O)N2CCOCC2c2cc(C(=O)NCc3ccccc3)no2)cc1 (centres undefined),x,x,x,n,x,x,x,x,x,x
Cc1ccc(NC(=O)CN2CCN(C)CC2)cc1Br,n,n,n,n,16µM,u,n,n,n,n
S=C(Nc1ccccn1)c1ccccn1,6.57µM!,u,n,-81.9,3.15µM,n,12.6µM,u,n,u
C1CCCCCC(=NNc2nn[nH]n2)CCCCC1,n,n,n,n,16µM,n,n,n,n,n
CCn1cc(C(=O)O)c(=O)c2cc(F)c(N3CCN(C(=S)NC(=O)c4c(OC)cccc4OC)CC3)cc21,n,u,n,n,n,x,x,x,x,x
COc1ccc(-c2c(C)c3ccc(O)c(CN4CCCC(C)C4)c3oc2=O)cc1OC (centres undefined),x,x,n,n,x,x,x,x,x,x
Cc1cccc(C(=O)Nc2nnc(-c3cccnc3)o2)c1,n,n,n,n,16µM,u,u,n,n,n
COC(=O)NC(CC(C)=O)c1cccc(C(F)(F)F)c1 (centres undefined),x,x,x,x,n[12.9 µM],x,x,x,x,x
COc1ccc(NC(=O)c2cc(-c3cc(Cl)ccc3OC)n[nH]2)c(C)c1,x,x,x,n,x,x,x,x,x,x
CON/C=N/C(=S)Nc1ncc(C(F)(F)F)cc1Cl,u,n[5.75 µM],n,u,6.3µM,u,n,n,n,n
COCCCNC(=O)CS(=O)Cc1nc(-c2cccc(C)c2)oc1C (centres undefined),x,x,u,n,x,x,x,x,x,x
C=CCNC(=O)N1CCc2nc(COc3ccccc3)c3c(c2C1)CO[C@@H](C)C3,x,x,x,x,n[12.9 µM],x,x,x,x,x
Cc1ccccc1NC(=O)Nc1nc(C(N)C2CCCCC2)cs1 (centres undefined),x,x,x,n,x,x,x,x,x,x
CCC(c1nnnn1Cc1ccc(OC)cc1)N(CCCO)Cc1cc2cc3c(cc2[nH]c1=O)OCO3 (centres undefined),x,u,u,n,n,x,x,x,x,x
COc1ccc(C2CC(=O)N3CN(c4ccccc4F)CSC3=C2C#N)cc1OC (centres undefined),n,x,u,n,2.8µM,u,n,u,32µM,u
COCCNC(=S)NN=C1CCCCCC1,n,u,n,-115.1,19.9µM,n,n,n,n,n
Cc1ccc(SCCN2CCN(C)CC2)cc1,u,n,n,n,22µM,n[10.4 µM],n,n,n,n
CC1=C(C#N)C(=O)N(C2CCS(=O)(=O)C2)C(=O)/C1=C\c1ccco1 (centres undefined),n,n,8.9µM,x,10µM,n,n,u,u,21µM
O=C(c1ccncc1)N1CCC[C@@]2(CCN(c3ccccc3)C2)C1,x,x,x,x,n,x,x,x,x,x
CCOc1cc(CNc2ccc3c(c2)OCCO3)cc(Br)c1OCC(N)=O,u,u,n,n,n,x,x,x,x,x
C=CCNc1nc(C(=O)OCC(=O)N(Cc2ccccc2)C(C)C)cs1,n,n,n,n,x,x,x,x,x,x
